Measured values reported in PubChem BioAssay (NCI).
The panel holds about 79,000 compounds, 15% with a hit somewhere; the sample as a whole holds those more often. Calls of active or inactive are those of the source. Cut-off read from the data, not from the text of the source: active = growth inhibition above about 70%; inactive = the rest.

Columns and labels:
[1] = NCI Yeast Anticancer Drug Screen. Data for the rad52 strain (AID 147);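 note: 0% = growth of vehicle-treated control cultures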; settings: S. cerevisiae rad52 mutant growth inhibition, active compounds read high
Method in brief: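 Here a repair-compromised yeast strain receives each compound; its growth is then quantified and normalised to vehicle-only controls.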

[2] = NCI Yeast Anticancer Drug Screen. Data for the wt1 strain (AID 149);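 note: 0% = growth of vehicle-treated wt1 cultures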; settings: S. cerevisiae wt1 strain (SPY 50644) growth inhibition, active compounds read high
Method in brief: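 The wt1 strain was treated with compounds, and growth was compared with vehicle-treated cultures to give inhibition.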

[3] = NCI Yeast Anticancer Drug Screen. Data for the rad50EPP+ strain (AID 151);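 note: 0% = growth of vehicle-treated control cultures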; settings: S. cerevisiae rad50 mutant strain, active compounds read high
Method in brief: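 Read-out is yeast growth inhibition relative to vehicle; cells used were the rad50EPP+ strain.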

[4] = NCI Yeast Anticancer Drug Screen. Data for the mgt1 strain (AID 153); settings: S. cerevisiae mgt1 mutant growth inhibition, active compounds read high
Method in brief: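 Measured: inhibition of mgt1 yeast growth by compound, normalized to vehicle-treated cultures.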

[5] = NCI Yeast Anticancer Drug Screen. Data for the rad50 strain (AID 155);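 note: 0% = growth of vehicle-only cultures of the same strain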; settings: S. cerevisiae rad50 strain growth inhibition, active compounds read high
Method in brief: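 Cells are treated with compound, grown, and their growth is then scored against vehicle-only cultures of the same repair-deficient yeast strain.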

[6] = NCI Yeast Anticancer Drug Screen. Data for the mec2-1 strain (AID 157); settings: S. cerevisiae mec2-1 strain, active compounds read high
Method in brief: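 Using mec2-1 yeast: add compound, measure growth, express inhibition versus vehicle-treated cultures.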

[7] = NCI Yeast Anticancer Drug Screen. Data for the rad14 strain (AID 159);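 note: 0% = growth of vehicle-treated control cultures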; settings: S. cerevisiae rad14 strain growth inhibition, active compounds read high
Method in brief: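 Readout: yeast growth inhibition, referenced to vehicle-only cultures. Strain bears a defined alteration in DNA damage repair.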

[8] = NCI Yeast Anticancer Drug Screen. Data for the sgs1 mgt1 strain (AID 161);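 note: 0% = growth of cultures given vehicle only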; settings: S. cerevisiae sgs1 mgt1 strain, active compounds read high
Method in brief: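 Percent growth inhibition was derived by comparing compound-exposed mutant yeast with vehicle-exposed cultures. The strain carries alterations in DNA damage repair.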

[9] = NCI Yeast Anticancer Drug Screen. Data for the CLN2oe strain (AID 163);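 note: 0% = growth of vehicle-only control cultures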; settings: S. cerevisiae CLN2oe strain, active compounds read high
Method in brief: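 Whole-cell yeast growth assay. A strain engineered for altered cell-cycle control received compound, and inhibition relative to vehicle-treated cultures was recorded.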

[10] = NCI Yeast Anticancer Drug Screen. Data for the cln2 rad14 strain (AID 165);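 note: 0% = growth equal to vehicle treated cultures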; settings: S. cerevisiae cln2 rad14 strain, active compounds read high
Method in brief: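 Yeast strain cln2 rad14, bearing defects in cell cycle control and DNA repair, serves as the test system; values reflect growth inhibition compared with vehicle.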

[11] = NCI Yeast Anticancer Drug Screen. Data for the bub3 strain (AID 167); settings: S. cerevisiae bub3 mutant strain, active compounds read high
Method in brief: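 Part of a panel of yeast mutants defective in DNA damage repair or cell cycle regulation. Each strain is grown with compound, and inhibition is calculated relative to solvent-treated cultures.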

[12] = NCI Yeast Anticancer Drug Screen. Data for the wt2 strain (AID 169);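 note: 0% = growth of vehicle-treated yeast cultures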; settings: S. cerevisiae wt2 strain growth inhibition, active compounds read high
Method in brief: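 Treated yeast vs. vehicle-treated yeast: growth inhibition determined.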

[13] = NCI Yeast Anticancer Drug Screen. Data for the mlh1 strain (AID 171);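 note: 0% = growth of vehicle-treated control cultures of the same strain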; settings: S. cerevisiae mlh1 strain growth inhibition, active compounds read high
Method in brief: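 A yeast strain with a defined genetic lesion serves as the test organism. Cultures receive compound or vehicle, and growth is measured.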

[14] = NCI Yeast Anticancer Drug Screen. Data for the sgs1 strain (AID 173);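 note: 0% = growth of vehicle-only control cultures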; settings: S. cerevisiae sgs1 mutant, active compounds read high
Method in brief: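 A genetically defined yeast mutant is incubated with the test compound, and its growth is compared to that of the same strain given vehicle.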

[15] = NCI Yeast Anticancer Drug Screen. Data for the mlh1 rad18 strain (AID 175); settings: S. cerevisiae mlh1 rad18 strain growth inhibition, active compounds read high
Method in brief: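 Steps: expose repair-defective yeast to compound; measure growth; express inhibition against vehicle-treated controls.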

[16] = NCI Yeast Anticancer Drug Screen. Data for the rad18 strain (AID 177); settings: S. cerevisiae rad18 mutant growth inhibition, active compounds read high
Method in brief: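 Measured value is growth inhibition of a yeast strain bearing a DNA repair alteration, referenced to vehicle-treated cells.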

[17] = at 5.0 µM (retest, dose inferred, filed as 0.5)
[18] = at 50.0 µM (retest, dose inferred, filed as 5.0)

Measured: growth inhibition

CC(C)OC(=O)NNc1c(Cl)cc(Cl)cc1Cl
inactive: [1]; at 1.2 µM -2% | [1]; at 3.7 µM -2% | [1]; at 11.0 µM 2% | [1]; at 33.0 µM 6% | [1]; at 100.0 µM 5% | [2]; at 1.2 µM -2% | [2]; at 3.7 µM -3% | [2]; at 11.0 µM -4% | [2]; at 33.0 µM -3% | [2]; at 100.0 µM -5% | [3]; at 1.2 µM 10% | [3]; at 3.7 µM 31% | [3]; at 11.0 µM 49% | [4]; at 1.2 µM -2% | [4]; at 3.7 µM -2% | [4]; at 11.0 µM 2% | [4]; at 33.0 µM 8% | [4]; at 100.0 µM 5% | [5]; at 1.2 µM -2% | [5]; at 3.7 µM 7% | [5]; [17] 18% | [5]; at 11.0 µM 18% | [5]; at 33.0 µM 16% | [5]; [18] 28% | [5]; at 50.0 µM 2.75% | [5]; at 100.0 µM 13% | [6]; at 1.2 µM -3% | [6]; at 3.7 µM -3% | [6]; [17] 0% | [6]; at 11.0 µM 0% | [6]; at 33.0 µM 1% | [6]; [18] 10% | [6]; at 50.0 µM 3.15% | [6]; at 100.0 µM 0% | [7]; at 1.2 µM -4% | [7]; at 3.7 µM -2% | [7]; at 11.0 µM 2% | [7]; at 33.0 µM 7% | [7]; at 100.0 µM 7% | [8]; [17] 4% | [8]; [18] 24% | [8]; at 50.0 µM 15.2% | [9]; at 1.2 µM 1% | [9]; at 3.7 µM 5% | [9]; at 11.0 µM 14% | [9]; at 33.0 µM 19% | [9]; at 100.0 µM 18% | [10]; [17] 14% | [10]; [18] 21% | [10]; at 50.0 µM 12.3% | [11]; at 1.2 µM 26% | [11]; at 3.7 µM 38% | [11]; [17] 36% | [11]; at 11.0 µM 58% | [12]; at 1.2 µM 2% | [12]; at 3.7 µM 3% | [12]; at 11.0 µM 2% | [12]; at 33.0 µM 9% | [12]; at 100.0 µM 17% | [13]; at 1.2 µM -2% | [13]; at 3.7 µM -1% | [13]; at 11.0 µM 4% | [13]; at 33.0 µM 8% | [13]; at 100.0 µM 8% | [14]; at 1.2 µM -3% | [14]; at 3.7 µM -2% | [14]; at 11.0 µM 0% | [14]; at 33.0 µM 8% | [14]; at 100.0 µM 9% | [15]; [17] 10% | [15]; [18] 38% | [15]; at 50.0 µM 24.9% | [16]; at 1.2 µM 0% | [16]; at 3.7 µM 15% | [16]; at 11.0 µM 33% | [16]; at 33.0 µM 40% | [16]; at 100.0 µM 27%
active: [3]; at 33.0 µM 74% | [3]; at 100.0 µM 79% | [11]; at 33.0 µM 76% | [11]; [18] 82% | [11]; at 50.0 µM 93.2% | [11]; at 100.0 µM 81%

O=[N+]([O-])[O][Sn]([O][Sn]([O][N+](=O)[O-])([c]1ccccc1)[c]1ccccc1)([c]1ccccc1)[c]1ccccc1
active: [3]; at 100.0 µM 99% | [4]; at 100.0 µM 94% | [5]; at 100.0 µM 85% | [6]; at 100.0 µM 86% | [7]; at 100.0 µM 94% | [8]; [18] 94% | [8]; at 50.0 µM 70% | [11]; [18] 84% | [11]; at 50.0 µM 72.5% | [13]; at 100.0 µM 94% | [14]; at 100.0 µM 98% | [16]; at 100.0 µM 90%
inactive: [1]; at 1.2 µM 6% | [1]; at 3.7 µM 9% | [1]; at 11.0 µM 13% | [1]; at 33.0 µM 32% | [1]; at 100.0 µM 57% | [2]; at 1.2 µM -3% | [2]; at 3.7 µM -7% | [2]; at 11.0 µM -11% | [2]; at 33.0 µM -2% | [2]; at 100.0 µM 62% | [3]; at 1.2 µM 8% | [3]; at 3.7 µM -2% | [3]; at 11.0 µM 0% | [3]; at 33.0 µM 20% | [4]; at 1.2 µM 8% | [4]; at 3.7 µM 10% | [4]; at 11.0 µM 25% | [4]; at 33.0 µM 10% | [5]; at 1.2 µM 16% | [5]; at 3.7 µM 20% | [5]; [17] 25% | [5]; at 11.0 µM 16% | [5]; at 33.0 µM 28% | [5]; [18] 66% | [5]; at 50.0 µM 65.2% | [6]; at 1.2 µM 9% | [6]; at 3.7 µM 0% | [6]; [17] 11% | [6]; at 11.0 µM 16% | [6]; at 33.0 µM 14% | [6]; [18] 44% | [6]; at 50.0 µM 57.6% | [7]; at 1.2 µM 0% | [7]; at 3.7 µM -8% | [7]; at 11.0 µM -7% | [7]; at 33.0 µM 22% | [8]; [17] 35% | [9]; at 1.2 µM -32% | [9]; at 3.7 µM -48% | [9]; at 11.0 µM -34% | [9]; at 33.0 µM -30% | [9]; at 100.0 µM 29% | [10]; [17] 3% | [10]; [18] 26% | [10]; at 50.0 µM 30.2% | [11]; at 1.2 µM 8% | [11]; at 3.7 µM -4% | [11]; [17] 23% | [11]; at 11.0 µM -7% | [11]; at 33.0 µM 6% | [11]; at 100.0 µM 62% | [12]; at 1.2 µM -47% | [12]; at 3.7 µM -47% | [12]; at 11.0 µM -25% | [12]; at 33.0 µM -26% | [12]; at 100.0 µM 58% | [13]; at 1.2 µM 7% | [13]; at 3.7 µM -3% | [13]; at 11.0 µM 5% | [13]; at 33.0 µM 35% | [14]; at 1.2 µM -6% | [14]; at 3.7 µM -12% | [14]; at 11.0 µM -24% | [14]; at 33.0 µM 51% | [15]; [17] 19% | [15]; [18] 67% | [15]; at 50.0 µM 68% | [16]; at 1.2 µM -12% | [16]; at 3.7 µM -12% | [16]; at 11.0 µM -11% | [16]; at 33.0 µM 5%
